Among the data in PubChem BioAssay (Tox21) are Potency values, retold here.

A short description of assay [1]: Nuclear factor erythroid 2-related factor 2/antioxidant responsive element (Nrf2/ARE) small molecule agonists: qHTS cell viability counter screen in human keratinocytes (AID 1919968; active = well fitted curve in the direction sought with a large enough effect in the repeat runs; an effect the other way counts as inactive or inconclusive; note: nearly all actives have a fitted effect of over 55% in size). The gist of the method: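 Parallel cytotoxicity read: KeratinoSens HaCaT cells, compound treatment 23 h, viability by CellTiter-Fluor fluorescence 1 h post-reagent.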
Assay [2] in a line: Nuclear factor erythroid 2-related factor 2/antioxidant responsive element (Nrf2/ARE) small molecule agonists: luciferase reporter gene qHTS assay in human keratinocytes (AID 1919969). Note: nearly all actives have a fitted effect of over 35% in size. Note: potency is the fitted concentration of half-maximal effect.
The target of assay [3] is Gonadotropin-releasing hormone receptor (Homo sapiens) (UniProt P30968). In words: Human gonadotropin-releasing hormone receptor (GnRHR) small molecule agonists, calcium flux assay in GnRHR-HEK293 cells (AID 1920063). Note: nearly all actives have a fitted effect of over 35% in size. The gist of the method: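 Calcium flux, agonist mode, human GnRHR stably integrated in HEK293; dye 1 h at 37 C before compound; Ex/Em=480/540 kinetic read, 3 min; 15 concentrations, triplicate.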

In assay [4] the target is KiSS-1 receptor (Homo sapiens) (UniProt Q969F8). In words: Human kisspeptin (KISS1R) small molecule agonists, calcium flux assay in KISS1R-HEK293 cells (AID 1920064; active = well fitted curve in the direction sought with a large enough effect in the repeat runs; an effect the other way counts as inactive or inconclusive). The gist of the method:
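Triplicate 15-concentration series were applied to dye-loaded human KISS1R HEK293 cells, and agonist-evoked calcium fluorescence was captured for 3 min.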

Assay [5] in a line: G protein-coupled receptor (GPCR) small molecule agonists, calcium flux assay: HEK293 wild type cell line counter screen (AID 1920065). The gist of the method:
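Non-specific calcium responders were flagged by adding DMSO-dissolved compounds to dye-loaded cells and reading 480/540 nm fluorescence each second for 3 min; ATP served as positive control.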

Assay [6] can be described thus: p53 small molecule agonists, cell-based qHTS assay with human liver microsomes (AID 1963577).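 Note: p53 response element beta-lactamase reporter cells with liver microsomes plus NADPH.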 The gist of the method: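 HLM-supplemented p53RE-bla reporter assay: 16 h compound exposure at 37 C, microsomes and NADPH each 0.5 mg/mL final, read by fluorescence intensity.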
A short description of assay [7]: p53 small molecule agonists, cell-based qHTS assay with rat liver microsomes (AID 1963578). The gist of the method: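 Quantitative HTS of the Tox21 10K library: p53RE-bla cells, rat liver microsomes plus NADPH at 0.5 mg/mL final each, 16 h at 37 C, beta-lactamase fluorescence detection.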
The nature of assay [8]: p53 small molecule agonists, cell-based qHTS assay with human liver microsomes: qHTS cell viability counter screen (AID 1963579). Note: nearly all actives have a fitted effect of over 45% in size. Summed up:
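Viability of p53RE-bla cells is measured as CellTiter-Glo luminescence following a 16 h, 37 C incubation with compound, liver microsomes from human donors and NADPH.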

The nature of assay [9]: p53 small molecule agonists, cell-based qHTS assay with rat liver microsomes: qHTS cell viability counter screen (AID 1963580). Note: nearly all actives have a fitted effect of over 45% in size. Summed up: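 Cytotoxicity counter screen: intracellular ATP read by CellTiter-Glo luminescence in the p53 reporter wells. HCT-116 p53RE-bla cells were treated for 16 h at 37 C alongside rat liver microsomes and NADPH, each 0.5 mg/mL final.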
Assay [10] in a line: p53 small molecule agonists, cell-based qHTS assay (AID 1963582; active = well fitted activation curve with a large enough effect in the signal ratio in the repeat runs, not every such curve was filed as active; the % refers to the signal ratio). Summed up: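 Beta-lactamase reporter cells (p53RE-bla) treated with compounds for 16 h at 37 C; FRET substrate, 2 h, room temperature; fluorescence intensity.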
The target in assay [11] is 5-hydroxytryptamine receptor 2A (Homo sapiens) (UniProt P28223). In words: 5-hydroxytryptamine receptor 2A (HTR2A) small molecule antagonists, cell-based qHTS assay (AID 1963586). Note: nearly all actives have a fitted effect of over 45% in size. Summed up:
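CHO cells stably expressing human HTR2A were plated for 18 h at 37 C, then loaded with calcium dye for 1 h. Compounds were preincubated 5 min at room temperature before DOI (4 nM solution) was added. Kinetic fluorescence was read for 3 min.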

The target is the same in assay [12]. In words: 5-hydroxytryptamine receptor 2A (HTR2A) small molecule agonists, cell-based qHTS assay (AID 1963587). Note: nearly all actives have a fitted effect of over 30% in size. Note: potency is the fitted concentration of half-maximal effect. Summed up:
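Kinetic calcium-flux fluorescence (2 min, 1 sec intervals) after compound addition in agonist mode. HTR2A-CHO cells were cultured 18 h, then dye-loaded 1 h at 37 C.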

Assay [13] concerns the target Muscarinic acetylcholine receptor M1 (Homo sapiens) (UniProt P11229). Briefly: Cholinergic receptor muscarinic 1 (CHRM1) small molecule antagonists, cell-based qHTS assay (AID 1963588). Note: nearly all actives have a fitted effect of over 40% in size. Note: potency is the fitted concentration of half-maximal effect. Summed up:
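Compounds were tested at 15 concentrations in three independent runs. Dye-loaded CHRM1-CHO cells were exposed 5 min at room temperature before stimulation by acetylcholine added at 50nM. Intracellular calcium was read kinetically on FDSS for 3 min.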

Assay [14] has the same target. In words: Cholinergic receptor muscarinic 1 (CHRM1) small molecule agonists, cell-based qHTS assay (AID 1963589). Note: nearly all actives have a fitted effect of over 35% in size. Note: potency is the fitted concentration of half-maximal effect. Summed up:
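qHTS, 15-point titration, 3 independent runs: compounds pin-transferred onto dye-loaded CHRM1-CHO cells (human M1), calcium fluorescence followed every second to detect agonism.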

Assay [15] in a line: cAMP Responsive Elements (CRE) small molecule antagonists, cell-based qHTS assay (AID 1963591; active = well fitted inhibition curve with a large enough effect in the signal ratio in the repeat runs, not every such curve was filed as active; the % refers to the signal ratio). The gist of the method:
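Fluorescence intensity from cleaved LiveBLAzer B/G substrate (2 h, room temperature) quantified CRE-bla activity in HEK 293T cells exposed 3 h to compound with 0.25 uM final NKH477.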

The target in assay [16] is Beta-2 adrenergic receptor (Homo sapiens) (UniProt P07550). In words: Adrenergic beta2 receptor (ADRB2) small molecule antagonists, cell-based qHTS assay (AID 1963592). Note: series mostly up to about 92 µM; nearly all actives have a fitted effect of over 50% in size. The gist of the method: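 Assay format: CHO-ADRB2 cells, 18-20hr seeding at 37C/5% CO2, then compound plus 1nM isoproterenol agonist mix for 0.5hr RT. Homogeneous time-resolved fluorescence cAMP detection after 1hr, expressed as 665/615 nm ratio.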

Assay [17] deals with D(2) dopamine receptor (Homo sapiens) (UniProt P14416). In words: Dopamine D2 receptor (DRD2) small molecule agonists, cell-based qHTS assay (AID 1963594). Note: nearly all actives have a fitted effect of over 35% in size. The gist of the method: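 cAMP accumulation in DRD2-HEK293 cells measured by HTRF after 1 h detection; compounds added 10 min before NKH477 (200nM […]) forskolin-analogue stimulation, 30 min at room temperature, with Ro20-1724 present at 0.1 mM final.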

The target is the same in assay [18]. In words: Dopamine D2 receptor (DRD2) small molecule antagonists, cell-based qHTS assay (AID 1963595; active = well fitted inhibition curve with a large enough effect in the signal ratio in the repeat runs, with a control signal flat; the % refers to the signal ratio). The gist of the method: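 HEK293 cells stably expressing DRD2 were preincubated with 0.1 mM Ro20-1724, then with compound for 10 min at room temperature. Cells were stimulated with 200 nM NKH477 plus 12 nM quinpirole for 30 min, and cAMP was read by HTRF.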

Assay [19] can be described thus: cAMP Responsive Elements (CRE) small molecule agonists, cell-based qHTS assay (AID 1963590). Summed up: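 Quantitative HTS for CRE agonists: HEK 293T CRE-bla cells, overnight plating, 3 h compound incubation at 37 C/5% CO2, then 2 h room-temperature LiveBLAzer B/G FRET substrate loading.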

The structures appear in SMILES notation. Several values for one entry are separate records, joined by “and”; a condition that tells them apart may be missing. Equal entries are not always repeated. Inconclusive results are not listed. Activity calls are given as the source filed them. Unless noted, calls come from the whole dose curve.

Muscarinic acetylcholine receptor M1 (Homo sapiens), sequence (P11229 whole entry, looked up): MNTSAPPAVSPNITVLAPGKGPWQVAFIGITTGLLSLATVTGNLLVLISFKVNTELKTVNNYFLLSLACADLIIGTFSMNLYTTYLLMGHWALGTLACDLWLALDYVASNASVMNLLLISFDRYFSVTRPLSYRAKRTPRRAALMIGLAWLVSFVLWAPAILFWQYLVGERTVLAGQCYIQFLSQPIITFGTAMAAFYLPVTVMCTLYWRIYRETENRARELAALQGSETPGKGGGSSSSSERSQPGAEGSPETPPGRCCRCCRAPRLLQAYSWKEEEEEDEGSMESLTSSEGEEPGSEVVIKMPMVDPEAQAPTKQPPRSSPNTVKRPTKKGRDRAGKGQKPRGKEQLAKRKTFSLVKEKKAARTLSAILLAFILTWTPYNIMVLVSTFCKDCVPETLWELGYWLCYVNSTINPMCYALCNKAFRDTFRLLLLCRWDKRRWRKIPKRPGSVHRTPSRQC
D(2) dopamine receptor (Homo sapiens), sequence (P14416 whole entry, looked up): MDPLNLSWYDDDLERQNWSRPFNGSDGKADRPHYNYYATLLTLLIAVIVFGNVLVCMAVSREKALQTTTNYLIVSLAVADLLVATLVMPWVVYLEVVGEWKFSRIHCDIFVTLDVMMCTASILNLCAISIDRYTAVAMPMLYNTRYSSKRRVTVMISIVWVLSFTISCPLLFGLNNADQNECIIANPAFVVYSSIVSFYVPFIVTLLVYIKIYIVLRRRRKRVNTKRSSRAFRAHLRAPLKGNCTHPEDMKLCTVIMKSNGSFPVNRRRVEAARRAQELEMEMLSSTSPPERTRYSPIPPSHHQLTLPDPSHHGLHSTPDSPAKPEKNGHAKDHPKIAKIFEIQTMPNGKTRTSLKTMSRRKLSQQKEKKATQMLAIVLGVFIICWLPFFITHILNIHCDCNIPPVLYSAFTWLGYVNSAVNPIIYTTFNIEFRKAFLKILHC
KiSS-1 receptor (Homo sapiens), sequence (Q969F8 whole entry, looked up): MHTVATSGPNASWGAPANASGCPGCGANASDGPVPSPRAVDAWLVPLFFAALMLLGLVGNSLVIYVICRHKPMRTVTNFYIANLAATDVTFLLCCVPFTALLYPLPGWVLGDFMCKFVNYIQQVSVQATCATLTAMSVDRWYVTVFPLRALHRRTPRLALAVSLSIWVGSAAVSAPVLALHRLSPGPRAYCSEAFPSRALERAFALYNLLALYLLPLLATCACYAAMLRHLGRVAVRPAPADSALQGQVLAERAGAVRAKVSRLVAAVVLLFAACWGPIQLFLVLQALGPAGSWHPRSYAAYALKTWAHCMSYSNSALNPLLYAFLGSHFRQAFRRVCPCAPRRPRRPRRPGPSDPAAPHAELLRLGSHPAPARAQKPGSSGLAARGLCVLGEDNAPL
Beta-2 adrenergic receptor (Homo sapiens), sequence (P07550 whole entry, looked up): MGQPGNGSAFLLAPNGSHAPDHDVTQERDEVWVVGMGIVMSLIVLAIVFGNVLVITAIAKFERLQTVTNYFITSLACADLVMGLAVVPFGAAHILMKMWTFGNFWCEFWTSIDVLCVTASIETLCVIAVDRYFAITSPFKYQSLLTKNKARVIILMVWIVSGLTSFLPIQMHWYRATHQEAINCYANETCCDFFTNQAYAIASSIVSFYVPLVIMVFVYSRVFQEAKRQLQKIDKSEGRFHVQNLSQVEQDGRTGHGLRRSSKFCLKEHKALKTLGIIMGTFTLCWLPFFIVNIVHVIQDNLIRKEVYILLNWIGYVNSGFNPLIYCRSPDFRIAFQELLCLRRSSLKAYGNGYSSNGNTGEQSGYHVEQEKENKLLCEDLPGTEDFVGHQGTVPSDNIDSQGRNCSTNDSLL
5-hydroxytryptamine receptor 2A (Homo sapiens), sequence (P28223 whole entry, looked up): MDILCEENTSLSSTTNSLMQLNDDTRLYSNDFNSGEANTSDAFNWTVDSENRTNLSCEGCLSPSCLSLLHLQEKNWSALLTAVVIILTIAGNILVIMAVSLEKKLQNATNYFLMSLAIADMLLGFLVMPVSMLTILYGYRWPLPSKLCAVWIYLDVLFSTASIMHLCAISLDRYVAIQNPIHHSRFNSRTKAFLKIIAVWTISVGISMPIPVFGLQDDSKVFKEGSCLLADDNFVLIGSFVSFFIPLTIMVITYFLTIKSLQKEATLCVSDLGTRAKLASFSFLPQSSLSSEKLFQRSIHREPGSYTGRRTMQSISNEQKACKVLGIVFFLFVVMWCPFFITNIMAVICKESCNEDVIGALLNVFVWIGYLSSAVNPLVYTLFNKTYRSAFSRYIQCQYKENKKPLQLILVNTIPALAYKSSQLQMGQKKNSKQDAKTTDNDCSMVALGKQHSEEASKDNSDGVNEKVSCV
Gonadotropin-releasing hormone receptor (Homo sapiens), sequence (P30968 whole entry, looked up): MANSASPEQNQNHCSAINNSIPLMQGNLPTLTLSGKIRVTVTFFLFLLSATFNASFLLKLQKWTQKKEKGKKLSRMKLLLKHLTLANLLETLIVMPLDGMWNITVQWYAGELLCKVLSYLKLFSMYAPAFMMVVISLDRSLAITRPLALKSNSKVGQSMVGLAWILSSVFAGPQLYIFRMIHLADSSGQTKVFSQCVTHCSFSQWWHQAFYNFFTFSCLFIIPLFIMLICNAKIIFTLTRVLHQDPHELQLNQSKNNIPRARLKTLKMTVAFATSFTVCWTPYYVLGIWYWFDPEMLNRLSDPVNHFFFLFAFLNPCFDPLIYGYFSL

Take `O=[N+]([O-])c1c(Cl)c(Cl)c(Cl)c(Cl)c1Cl`: the Potency result in [1], in assay [3], in assay [4], in assay [5], in [6] and in assay [7] was “inactive” each time. Also, the Potency entry in assay [8], in assay [9], in [10], in assay [11], in [12] and in assay [13] was “inactive” each time. In addition, the Potency result in [14], in assay [15], in assay [16], in assay [17] and in assay [18] was “inactive” each time. Besides, in [2], the Potency is 27.2 µM (active) and 54.5 µM (active).
Regarding `CCCC[N+]1(C)CCCC1` (tested in a mixture with another compound), the Potency result in assay [1], in assay [2], in assay [3], in [4], in assay [5] and in [6] was “inactive” each time. The Potency result in [7], in assay [8], in assay [9], in assay [11], in [12] and in assay [19] was “inactive” each time. For the same compound, the Potency result in [15], in assay [16], in assay [17] and in assay [18] was “inactive” throughout. The Potency was 9.54 µM (active) in [13] and 4.96 µM (active) in assay [14].
`N#Cc1cccc(C#N)c1`: the Potency result in assay [1], in assay [2], in [3], in [4], in assay [5] and in assay [6] was “inactive” each time. Further, the Potency entry in [7], in [8], in assay [9], in assay [10], in assay [11] and in assay [12] was “inactive” each time. For the same compound, the Potency result in assay [13], in assay [14], in [19], in assay [15], in assay [16] and in assay [17] was “inactive” each time. For the same compound, the Potency entry in [18] is “inactive”.
For `N#CCC#N`, the Potency result in [1], in assay [3], in assay [4], in assay [5], in [6] and in assay [7] was “inactive” in each case. Also, the Potency entry in assay [8], in assay [9], in [10], in assay [11], in assay [12] and in assay [13] was “inactive” throughout. Moreover, the Potency result in [14], in assay [19], in assay [15], in assay [16], in assay [17] and in assay [18] was “inactive” in each case. Besides, the Potency in assay [2] is 61.1 µM (active).
In the case of `CCCCOP(=O)(CCCC)OCCCC`, the Potency entry in assay [1], in assay [2], in assay [3], in assay [4], in assay [5] and in assay [6] was “inactive” in each case. Also, the Potency entry in assay [7], in assay [8], in assay [9], in assay [10], in assay [11] and in [13] was “inactive” each time. The Potency result in [14], in assay [19], in assay [15], in assay [16], in assay [17] and in [18] was “inactive” each time. Moreover, the Potency in [12] was 19.5 µM (active).
Regarding `COC(=O)c1ccccc1N`, the Potency entry in assay [1], in assay [2], in assay [3], in [4], in assay [5] and in assay [6] was “inactive” in each case. Moreover, the Potency entry in assay [7], in [8], in assay [9], in [11], in assay [12] and in assay [13] was “inactive” each time. Further, the Potency entry in assay [14], in [19], in assay [15], in assay [16] and in assay [17] was “inactive” throughout.
In the case of `O=C=NC1CCCCC1`, the Potency result in assay [1], in assay [2], in [3], in assay [4], in assay [5] and in assay [6] was “inactive” throughout. The Potency entry in [7], in assay [8], in assay [9], in [10], in assay [11] and in assay [13] was “inactive” each time. Also, the Potency result in assay [14], in [19], in [15], in [16], in assay [17] and in assay [18] was “inactive” in each case.
